Experimental data as given in ChEMBL document CHEMBL4513146, “CO-ADD screening of Karazin Kharkiv National University (Ukraine) compounds”.
Entries with a potency or affinity are not part of this list.

Test system: Staphylococcus aureus
Settings: Concentration 32 ug.mL-1;; ASSAY_TEST Inhibition of Bacterial Growth; detection method Absorption (OD600); MEDIA CAMHB; plate type 384well; NBS; CORNING #3640; time 18 hr

| Compound | Inhibition [%] |
| --- | --- |
| Cc1cccc(NC(=O)Cn2nc3c(SC4CCCCC4)nccn3c2=O)c1C | 2.67 |
| CCOc1ccc(-n2ccn3c(SCC(=O)Nc4ccc(C)cc4)nnc3c2=O)cc1 | 15.66 |
| CCOc1ccc(-n2ccn3c(SCC(=O)c4cc(C)c(C)cc4C)nnc3c2=O)cc1 | 7.6 |
| Cc1ccc(Oc2nccn3c(=O)n(CC(=O)Nc4cccc(Br)c4)nc23)cc1 | 4.81 |
| COc1ccccc1CNC(=O)Cn1nc2c(SCc3ccc(Cl)cc3)nccn2c1=O | 6.37 |
| Cc1nnc2ccc(S(=O)(=O)N(Cc3cccc(Cl)c3)c3ccc(F)cc3)cn12 | 3.62 |
| Cc1ccc(-n2ccn3c(=O)n(Cc4ccccc4F)nc3c2=O)cc1C | 8.2 |
| COc1cccc(-n2ccn3c(SCC(=O)NCc4ccco4)nnc3c2=O)c1 | 13.02 |
| O=c1n(Cc2nc(-c3ccc4c(c3)OCO4)no2)nc2ccc(-c3ccccc3)nn12 | -9.1 |
| CN(C(=O)Cn1nc2n(Cc3cccs3)c(=O)c3sccc3n2c1=O)c1ccccc1 | -14.76 |
| O=c1c2nnc(SCc3ccccc3Cl)n2ccn1-c1ccc(F)cc1 | 8.27 |
| O=C(CSc1nc2ccccc2n2cnnc12)NCc1ccccc1Cl | 1.47 |
| COc1ccc(NC(=O)Cn2nc3c(Sc4ccccc4)nccn3c2=O)cc1OC | -8.9 |
| CC(C)Cn1c(=O)c2sccc2n2c(=O)n(CC(=O)N(C)c3ccccc3)nc12 | 4.88 |
| Cc1ccccc1Oc1nccn2c(=O)n(CC(=O)Nc3ccc(C#N)cc3)nc12 | 8.67 |
| CCc1ccccc1NC(=O)CSc1nnc2ccc(C(=O)Nc3cccc(F)c3)cn12 | 19.17 |
| Cc1nnc2ccc(S(=O)(=O)N(Cc3cc(F)cc(F)c3)c3ccccc3)cn12 | 12.61 |
| CCOC(=O)c1ccc(NC(=O)Cn2nc3c(SCc4ccc(Cl)cc4)nccn3c2=O)cc1 | -2.95 |
| Cc1ccc(NC(=O)Cn2nc3c(Oc4ccccc4)nccn3c2=O)c(Br)c1 | 1.04 |
| O=C(CSc1nnc2c(=O)n(-c3ccc(Br)cc3)ccn12)c1c[nH]c2ccccc12 | 12.46 |

| Compound | Inhibition [%] |
| --- | --- |
| COc1ccc(CNC(=O)Cn2nc3c(N4CC(C)CC(C)C4)nccn3c2=O)cc1 (stereo not given) | 7.67 |
| CCOC(=O)c1ccc(NC(=O)Cn2nc3c4cc(-c5ccc(C)cc5)nn4ccn3c2=O)cc1 | -5.61 |
| Cc1ccc(Sc2nccn3c(=O)n(CC(=O)Nc4c(C)cc(C)cc4C)nc23)c(C)c1 | 17.35 |
| CCc1nnc2c(=O)n(CC(=O)Nc3ccc(Br)cc3F)c3ccccc3n12 | -3.08 |
| CCC(C)NC(=O)Cn1nc2n(Cc3cccs3)c(=O)c3sccc3n2c1=O (stereo not given) | 3.01 |
| Cc1ccc(-c2cc3c4nn(CC(=O)Nc5cccc(Br)c5)c(=O)n4ccn3n2)cc1 | 8.15 |
| Cc1ccc(NC(=O)Cn2nc3ccc(SCc4ccc(Cl)cc4)nn3c2=O)c(C)c1 | -11.8 |
| COc1cccc(-n2ccn3c(SCc4cccc(C)c4)nnc3c2=O)c1 | 13.81 |
| CCOc1ccc(NC(=O)Cn2nc3c(Sc4ccccc4)nccn3c2=O)cc1 | 1.52 |
| Cc1cc2nn(CC(=O)Nc3cc(F)ccc3C)c(=O)n2c(Nc2ccc(F)c(C)c2)n1 | 9.03 |
| Cc1nnc2ccc(S(=O)(=O)N(Cc3cc(F)cc(F)c3)c3ccc(F)cc3)cn12 | 1.57 |
| Cc1cc2nn(CC(=O)Nc3ccc(F)cc3Cl)c(=O)n2c(Nc2ccc(F)cc2)n1 | 4.61 |
| COc1ccc(N(Cc2cccc(F)c2)S(=O)(=O)c2ccc3nncn3c2)cc1 | -9.11 |
| CC(C)n1c(=O)c2ccc(C(=O)NC3CCCC3)cc2n2c(=O)n(Cc3cccc(C(F)(F)F)c3)nc12 | 8.2 |
| COc1ccc(NC(=O)Cn2nc3c(Oc4ccc(C)cc4)nccn3c2=O)cc1Cl | -1.59 |
| Cc1ccc(Oc2nccn3c(=O)n(CC(=O)NCc4cccs4)nc23)cc1 | 11.07 |
| Cc1nnc2c(=O)n(CC(=O)Nc3ccccc3Br)c3ccccc3n12 | 16.36 |
| O=C(Cn1nc2c(Oc3ccccc3)nccn2c1=O)Nc1ccc(Br)cc1F | -5.68 |
| Cc1ccc(F)cc1NC(=O)CSc1nnc2ccc(C(=O)Nc3cccc(F)c3)cn12 | 13.04 |
| CCC(C)NC(=O)CCn1c(=O)c2ccccc2n2c(=O)n(CC(=O)NCc3cccs3)nc12 (stereo not given) | 6.1 |
